A selection: hits, their analogues and other compounds. The true share with any hit is near 28%.
PLK1 kinase inh – blocks human PLK1 kinase activity. recombinant PLK1 kinase, TR-FRET peptide phosphorylation. inhibition, % at 10 µM. hit rate 0.53% among 97,000;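 active = inhibition of 50% or more in the single-concentration screen; inactive = inhibition below 50%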
Target sequence (P53350 whole entry, looked up): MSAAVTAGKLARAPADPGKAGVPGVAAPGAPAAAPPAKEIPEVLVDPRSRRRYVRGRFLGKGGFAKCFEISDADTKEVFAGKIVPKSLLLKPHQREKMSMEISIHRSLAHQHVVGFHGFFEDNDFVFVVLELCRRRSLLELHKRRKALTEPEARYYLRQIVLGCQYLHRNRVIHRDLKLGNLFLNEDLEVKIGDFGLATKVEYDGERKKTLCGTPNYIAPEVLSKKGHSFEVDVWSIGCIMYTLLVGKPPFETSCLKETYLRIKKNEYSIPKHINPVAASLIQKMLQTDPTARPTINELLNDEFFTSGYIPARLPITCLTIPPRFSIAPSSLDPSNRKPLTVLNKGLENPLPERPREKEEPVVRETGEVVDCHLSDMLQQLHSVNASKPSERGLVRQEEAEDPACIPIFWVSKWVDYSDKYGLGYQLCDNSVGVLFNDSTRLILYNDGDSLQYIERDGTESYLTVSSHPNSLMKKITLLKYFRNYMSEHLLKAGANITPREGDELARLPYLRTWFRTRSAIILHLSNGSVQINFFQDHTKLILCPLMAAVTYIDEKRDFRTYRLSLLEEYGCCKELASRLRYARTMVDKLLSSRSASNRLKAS
CYP2C19 activ – activators of human cytochrome P450 2C19. P33261. recombinant CYP2C19, luciferin-H EGE luminescence; active compounds read high; 0 = fully inhibited enzyme, 1 = untreated enzyme. activation factor at 5 µM. 96,000 tested, under 10 active. AID 1025;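 active = activation factor of at least 2 at 5 µM in the primary screen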
CYP2C9 activ – increases human cytochrome P450 2C9 activity; P11712; recombinant CYP2C9, luciferin-H conversion, luminescence; active compounds read high; factor 1 = untreated enzyme, 0 = blocked; activation factor at 5 µM; hit rate 1.4% among 96,000;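 active = activation factor of 2 or more for CYP2C9 at a 5 µM dose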
Plk1 PBD FP – inhibitors of human Plk1 polo box domain binding; Plk1 PBD phosphopeptide binding, fluorescence polarization; P53350; hit rate 0.13% among 97,000; inhibition, %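 (tested at about 20 µM)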; AID 693; in the data active = inhibition above about 34%, passing the limit was not always enough
CYP2C9 inh – human CYP2C9 inhibition. hit rate 20% among 96,000. CYP2C9 Supersomes, luciferin-H conversion, luminescence. AID 777. P11712. inhibition, % at 5 µM;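 active = blocking of liver enzyme CYP2C9 beyond about 50% at 5 µM, limit read from the data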
CYP2C19 inh – human CYP2C19 inhibition | CYP2C19 Supersomes, luciferin-H EGE luminescence, 30 min | inhibition, % at 5 µM | hit rate 21% among 96,000;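 active = CYP2C19 inhibition above a set limit at 5 µM in the primary screen, cut at about 50% in these data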
Hits are given with their value; . = inactive; / = not tested or not shown.

SMILES	PLK1 kinase inh	CYP2C19 activ	CYP2C9 activ	Plk1 PBD FP	CYP2C9 inh	CYP2C19 inh
O=C(COC(=O)CC12CC3CC(CC(C3)C1)C2)Nc1ncc(Cl)cc1Cl	.	.	.	.	66	89
CC(=O)Cc1nsc(NC(=O)c2cc(-c3cccc(C(F)(F)F)c3)oc2C)n1	.	.	.	.	.	.
Cc1cc(=O)oc2ccc(OCC(=O)N3CCC(C)CC3)cc12	.	.	.	.	.	55
Nc1cccc(-n2nncc2-c2ccc(Cl)cc2)c1	.	.	.	.	.	77
CN(Cc1ccccc1)C(=O)CSc1nc2ccccc2c(=O)n1Cc1ccco1	.	.	.	.	100	97
Cc1[nH]c2ccccc2c1C1(O)C(=O)N(Cc2ccc3c(c2)OCO3)c2ccccc21 (stereo not given)	.	.	.	.	73	83
c1ccc(-c2ncnc3nc4n(c23)CCC4)cc1	.	.	.	.	.	.
CSc1cc(-c2ccc(Cl)cc2)c(C(=O)N2CCCC2)s1	.	.	.	.	.	.
O=C(CCCCCC(=O)N(CCO)CCO)N(CCO)CCO	.	.	.	.	.	.
CCNC(=O)NC(=O)CSc1nc2ccccc2n1CCOC	.	.	.	.	61	.
CCN(CC)S(=O)(=O)c1cccc(-c2nnc(SCCCC(=O)c3ccccc3)o2)c1	.	.	.	.	64	76
COc1ccccc1N(CC(=O)NCc1ccccc1)C(=O)CCC(=O)Nc1ccccn1	.	/	/	.	/	/
COCCn1c(SCC(=O)N2CCCc3ccccc32)nc2c(c1=O)SC(C)C2 (stereo not given)	.	.	.	.	95.4	.
Cc1ccc(C)c(C(=O)COC(=O)c2ccc(Br)o2)c1	.	.	.	.	.	.
C=CCn1c(SCC(=O)N2CCOCC2)nc(O)c(Cc2ccccc2)c1=O	.	.	.	.	.	.
CCC(C(=O)Nc1ccccc1-c1ccccc1)c1ccccc1 (stereo not given)	.	.	.	.	.	.
Cn1c(CNC(=O)c2ccc(Cl)c(Cl)c2)nnc1SCC(=O)Nc1sc2c(c1C#N)CCCC2	.	.	.	.	.	.
CC1=C(C(=O)OCC2CCCO2)C(c2ccccc2OC(C)C)C2=C(CC(c3ccco3)CC2=O)N1 (stereo not given)	.	.	.	.	81	98
COc1ccc(C(=S)N2CCCC2)cc1C	.	.	.	.	.	91
CCCCn1c(NCCC)nc2c1c(=O)[nH]c(=O)n2C	.	.	.	.	.	.
O=C(NC1CCCCC1)c1ccc(S(=O)(=O)NCc2cccnc2)cc1	.	.	.	.	.	.
COc1cc(OC)c(C2CC(=O)N3CN(c4ccccc4)CSC3=C2C#N)cc1OC (stereo not given)	.	.	.	.	.	.
O=[N+]([O-])c1ccccc1NCCNc1ncc(C(F)(F)F)cc1Cl	.	.	.	.	.	.
Cc1nnc(NC(=O)c2ccc(S(=O)(=O)N(C)Cc3ccccc3)cc2)o1	.	.	.	.	77.9	.
O=C(CN1C(=O)c2ccccc2C1=O)Nc1sc2c(c1C(=O)NCc1ccco1)CCCC2	.	.	.	.	82	.
SMILES	PLK1 kinase inh	CYP2C19 activ	CYP2C9 activ	Plk1 PBD FP	CYP2C9 inh	CYP2C19 inh
CCn1ncc([N+](=O)[O-])c1C(=O)N1CCCC1	.	.	.	.	.	.
C=CCn1c(SCC(=O)c2ccc(NS(=O)(=O)c3ccccc3)cc2)nnc1-c1cccs1	/	.	.	/	97	58
Cn1c(C(=O)OC(C(=O)NC2CCCC2)c2cccnc2)cc2sccc21 (stereo not given)	.	/	/	.	/	/
Cc1sc(C(=O)NCc2cccnc2)c2nc(C)n(CC(=O)NCc3cccnc3)c(=O)c12	.	.	.	.	97	59
CC(C)c1c(O)nc(SCc2ccccc2)[nH]c1=O	/	.	.	/	52.3	.
CCOc1ccc(-c2nc(CSc3nncs3)cs2)cc1OC	.	.	.	.	.	53.3
COc1ccc(CCNC(=O)/C=C/c2ccc(C)cc2)cc1OC	.	.	.	.	.	.
CCn1c(C2CC(=O)N(Cc3ccccc3)C2)nc2ccccc21 (stereo not given)	.	.	.	.	.	53
COc1cc(S(=O)(=O)Nc2cccnc2)ccc1F	.	.	.	.	.	.
CCOc1ccc2c3c(c(=O)oc2c1OCC)CCCC3	.	.	.	.	.	.
O=C(NC(Cc1ccc2c(c1)OCO2)C(=O)NC(Cc1ccccc1)C(=O)O)c1ccccc1 (stereo not given)	.	.	.	.	.	.
Cc1cc(C)cc(C(=O)N2CC(C)OC(C)C2)c1 (stereo not given)	.	.	.	.	88	.
COC(=O)C1CCN(S(=O)(=O)Cc2ccccc2)CC1	.	.	.	.	.	63
CN(C)/C=C(/C(=O)c1ccc(Cl)cc1Cl)S(=O)(=O)c1ccccc1	.	.	.	.	63	.
COc1ccc2nc(SCc3nc(N)nc(Nc4ccccc4)n3)[nH]c2c1	.	.	.	.	98	81
CCOC(=O)c1c(CN(C)C)oc2cc(CN(C)C)c(O)c(CSc3ccccc3)c12	.	.	.	.	.	92
COc1ccc(OC(=O)CCCN2C(=O)c3ccccc3C2=O)cc1	.	.	.	.	.	52.9
CCCn1c(-c2cccnc2Cl)nc2cc(Cl)c(Cl)cc21	.	.	.	.	56	.
Cc1cccc(C)c1NC(=S)N/N=C/c1ccc(OCCC(C)C)cc1	.	.	.	.	62	.
O=C(NCc1cn2ccccc2n1)c1ccc2c(c1)OCO2	.	.	.	.	.	.
Cc1ccc(C)c2[nH]c(=O)c(CN(Cc3ccco3)C(=O)Nc3ccccc3)cc12	.	.	.	.	.	.
COC(=O)c1[nH]c2ccc(C)cc2c1NC(=O)Nc1ccccc1OC	.	.	.	.	.	.
O=S(=O)(c1cccc(C(F)(F)F)c1)N1CCC(O)(c2cccnc2)CC1	.	.	.	.	.	88
CSc1ccc(S(=O)(=O)NC2CCCCCC2)cc1	.	.	.	.	.	95
O=C(CN(c1ccc(F)cc1)S(=O)(=O)c1ccc2c(c1)OCCO2)NCc1ccncc1	.	.	.	.	73	90
SMILES	PLK1 kinase inh	CYP2C19 activ	CYP2C9 activ	Plk1 PBD FP	CYP2C9 inh	CYP2C19 inh
O=C(Cc1cn2ccsc2n1)NCCc1ccc(F)cc1	/	.	.	/	.	72
CCOC(=O)C1(C(F)(F)F)N=C(C(F)(F)F)Nc2ccccc21 (stereo not given)	.	.	.	.	66	54
CCN(CC)S(=O)(=O)c1cccc(-c2nnc(SCC#N)n2Cc2ccccc2)c1	/	.	.	/	.	.
Cc1cc2cc(CNC(=O)c3ccc(S(=O)(=O)N4CCCC4)cc3)ccc2n1C	.	.	.	.	81.6	.
COC(=O)C1=C(C)NC2=C(C(=O)C(C(=O)OC)C(c3ccc(OC)cc3)C2)C1c1ccccn1 (stereo not given)	.	.	.	.	.	.
O=C(COC(=O)c1n[nH]c2ccccc12)NC(=O)NC12CC3CC(CC(C3)C1)C2	.	.	.	.	.	.
O=C(Nc1ccccc1Cl)N1CCN(c2ccc3nnc(-c4ccc(F)cc4)n3n2)CC1	.	.	.	.	66	.

Source: PubChem
